Reference: PubChem BioAssay
Results filed as inconclusive are left out. Calls of active or inactive are those of the source.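 How the source made its calls, unless noted: active means thallium flux through the channel raised or lowered by more than 3 SD from vehicle-only wells, actives on both sides; inactive means the rest.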

Key:
[1] = P. berghei load reduction in hepatocytes – cell-based, HepG2, luciferase luminescence, HepG2 viability, primary screen (AID 624349; in the data active means parasite load remaining mostly below about 12%, no sharp cut-off; inactive means mostly above about 10%;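 further: 100% = mean of DMSO negative control wells on the same plate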); conditions: P. berghei liver stage in HepG2, luciferase luminescence, concentration not given here; parasite load remaining: stronger effect = lower value; viability: measured here: HepG2 viability without parasites
[2] = signal quenchers or enhancers, Cy5 substrate/SSB – biochemical, NIH Clinical Collection, E. coli SSB, artefact control for HCV NS3 helicase inhibitor project (AID 743268; call rule not given here); conditions: Cy5-oligo bound E. coli SSB, fluorescence interference
[3] = test system: Hepatitis C virus NS3 helicase; assay: blockers of NS3h binding to DNA – biochemical, fluorescence polarization, NIH Clinical Collection, primary screen (AID 743270; call rule not given here); conditions: NS3 helicase binding to Cy5-dT15 DNA, stronger effect = higher value, concentration not given here
[4] = biological target: Single-stranded DNA-binding protein (Escherichia coli (strain K12)) (UniProt P0AGE0); assay: SSB-ssDNA binding inhibitors – biochemical, fluorescence polarization, NIH Clinical Collection, counter-screen for HCV NS3 helicase inhibitor project (AID 743271; in the data active means inhibition above about 28%); conditions: E. coli SSB-DNA binding, stronger effect = higher value, concentration not given here
[5] = compounds distorting NS3 helicase fluorescence signal – biochemical, NIH Clinical Collection, artefact control for HCV NS3 helicase inhibitor project (AID 743272; call rule not given here;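 further: HCV NS3 helicase with a Cy5 labelled single stranded DNA probe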); conditions: fluorescence interference counterscreen, HCV NS3 helicase assay; stronger effect = lower value
[6] = test system: Neuropilin-2 / VEGF-C interaction (human); assay: small molecules blocking Neuropilin-2/VEGF-C interaction – biochemical, microplate binding format, z-score (AID 743281; call rule not given here); conditions: microplate NRP2/VEGF-C binding assay; stronger effect = lower value
[7] = modulation of C. elegans fzo-1 (AID 1259413; call rule not given here;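 further: fzo-1 mutant C. elegans worms in liquid wells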); conditions: C. elegans fzo-1 modulator screen, mean read-out; stronger effect = higher value
[8] = viability loss in pontine glioma line – cell-based, SU-DIPG-XVII, MIPE5.0, CellTiter-Glo, qHTS, dose response (AID 1347060; cut-off not given, nearly all actives have AC50 up to about 26 µM;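 further: cells exposed to compound for 48 hours before viability readout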); conditions: CellTiter-Glo ATP luminescence
[9] = viability loss in pontine glioma line – cell-based, SU-DIPG-XIII, MIPE4.0, CellTiter-Glo, qHTS, dose response (AID 1347061; cut-off not given, nearly all actives have AC50 up to about 37 µM;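 further: cells exposed to compound for 48 hours before readout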); conditions: CellTiter-Glo ATP luminescence
[10] = viability loss in pontine glioma line – cell-based, JHH-DIPG-1, MIPE4.0, CellTiter-Glo, qHTS, dose response (AID 1347062; cut-off not given, nearly all actives have AC50 up to about 27 µM); conditions: JHH-DIPG-1 viability, CellTiter-Glo ATP luminescence
[11] = viability loss in pontine glioma line – cell-based, SU-DIPG-IV, MIPE4.0, CellTiter-Glo, qHTS, dose response (AID 1347063; cut-off not given, nearly all actives have AC50 up to about 30 µM;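 further: compound exposure lasted 48 hours before the viability readout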); conditions: CellTiter-Glo ATP luminescence
[12] = viability loss in pontine glioma line – cell-based, SU-DIPG-XXV, MIPE5.0, CellTiter-Glo, qHTS, dose response (AID 1347065; cut-off not given, nearly all actives have AC50 up to about 26 µM;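 further: cells exposed to compound for 48 hours before ATP readout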); conditions: CellTiter-Glo ATP luminescence
[13] = JHH-DIPG-1 glioma cell viability, MIPE5.0 library, CellTiter-Glo luminescence, qHTS (AID 1347067; cut-off not given, nearly all actives have AC50 up to about 26 µM;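 further: cells exposed to compound for 48 hours before readout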); conditions: JHH-DIPG-1 glioma viability, CellTiter-Glo ATP luminescence
[14] = growth inhibition of DIPG cells – cell-based, MIPE5.0 library, qHTS (AID 1347068; cut-off not given, nearly all actives have IC50 up to about 30 µM;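 further: cells exposed to compound for 48 hours before viability readout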); conditions: SU-DIPG-XXV viability
[15] = viability loss with induced miR-34 in A549 – imaging, A549 dox-inducible miR-34, nuclei and caspase counts, primary screen (AID 1347080;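 active means compounds whose cell count with miR-34 switched on is under 0.7 times the count with it off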); conditions: A549 miR-34 inducible, Hoechst nuclei count, 48 h
[16] = chitosan synthesis blockers in C. neoformans – flow cytometry, Cibacron Brilliant Red staining (AID 1347148; call rule not given here;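 further: compound exposure lasted three days at 37 degrees C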); conditions: Cryptococcus neoformans chitosan, stronger effect = lower value; at 10 µM unless noted
[17] = compounds altering HSF1 focus formation in cells – imaging, Selleck Cancer Library (AID 1347162; in the data active means plate-normalised HSF1 focus index below about 0.46); conditions: human cells, HSF1 nuclear foci imaging, at 10 µM; SSMD: measured here: HSF1 foci SSMD mean; cell count: measured here: cell number; plate-normalised HSF1 focus index: stronger effect = lower value
[18] = test system: F380Y; assay: BK channel mutant inhibitors and activators – cell-based, U2OS BacMam, thallium flux, beta subunits, selectivity assay, profiling panel (AID 1259406); conditions: U2OS BacMam BK variants, at 30 µM;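 further: initial slope of Thallos dye fluorescence rise after thallium is added; log ratio against the mean of 0.3% DMSO vehicle wells on the same plate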
[19] = test system: F380Y/beta1; assay: as above; conditions: U2OS BacMam BK variants, at 30 µM
[20] = test system: F380Y/beta2Delta; assay: as above; conditions: U2OS BacMam BK variants, at 30 µM
[21] = test system: F380Y/beta4; assay: as above; conditions: U2OS BacMam BK variants, at 30 µM
[22] = biological target: Calcium-activated potassium channel subunit alpha-1 (Homo sapiens) + Leucine-rich repeat-containing protein 26 (Homo sapiens) (UniProt Q12791+Q2I0M4); assay: as above; conditions: U2OS BacMam BK variants, F380Y/Slo1WT/gamma1, at 30 µM
Chain of Calcium-activated potassium channel subunit alpha-1 (Homo sapiens) + Leucine-rich repeat-containing protein 26 (Homo sapiens) (Q2I0M4 whole entry, looked up, one chain of several): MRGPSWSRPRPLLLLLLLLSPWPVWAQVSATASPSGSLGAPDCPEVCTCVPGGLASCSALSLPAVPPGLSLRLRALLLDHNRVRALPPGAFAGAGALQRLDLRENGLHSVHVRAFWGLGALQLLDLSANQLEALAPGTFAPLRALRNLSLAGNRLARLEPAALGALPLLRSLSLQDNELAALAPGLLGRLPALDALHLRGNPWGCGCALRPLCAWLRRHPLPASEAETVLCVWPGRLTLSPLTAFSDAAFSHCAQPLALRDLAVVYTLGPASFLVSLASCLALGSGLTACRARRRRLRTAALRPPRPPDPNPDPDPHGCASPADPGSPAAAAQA

[23] = test system: R275C; assay: as above; conditions: U2OS BacMam BK variants, at 30 µM
[24] = test system: R275C/beta1; assay: as above; conditions: U2OS BacMam BK variants, at 30 µM
[25] = test system: R275C/beta2Delta; assay: as above; conditions: U2OS BacMam BK variants, at 30 µM
[26] = test system: R275C/beta4; assay: as above; conditions: U2OS BacMam BK variants, at 30 µM
[27] = test system: R275C/Slo1WT/beta2; assay: as above; conditions: U2OS BacMam BK variants, at 30 µM
[28] = galactose survival enhancers in mitochondrial complex I cybrids – cell-based, galactose medium, ATP luminescence, primary screen (AID 1645843;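 active means z-score of at least 1.8 in each of two replicates, scored against plate mean and spread of sample wells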;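 further: positive z means more ATP and so rescue of galactose-driven cybrid death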); conditions: complex I mutant cybrid cells, 72 h, stronger effect = higher value
[29] = measured here: relative caspase fold change +Dox/-Dox
[30] = measured here: total cells with miR-34 induction, stronger effect = lower value
[31] = measured here: total cells without miR-34 induction

CC(C)[C@]12O[C@H]1[C@@H]1O[C@]13[C@]1(O[C@H]1C[C@H]1C4=C(CC[C@@]13C)C(=O)OC4)[C@@H]2O
active: AC50 [8] 186 nM | AC50 [12] 209 nM | AC50 [13] 83.3 nM | IC50 [14] 186 nM
67.7%: viability [1]
inactive: parasite load remaining [1] 122% | fluorescence ratio [2] 1.04 | inhibition [3] -2.77% | inhibition [4] -6.26% | fluorescence ratio [5] 1.03 | z-score [6] 0.859 | mean signal [7] 159 | outcome [9] | outcome [10] | outcome [11] | fold change ([15]; stronger effect = lower value) 1.04 | fold fluorescence [16] 4.23 [at 138.7 µM] | plate-normalised HSF1 focus index [17] 0.769 | log fold change Tl+ flux [18] -0.0264 | log fold change Tl+ flux [19] -0.0154 | log fold change Tl+ flux [20] -0.0407 | log fold change Tl+ flux [21] 0.00828 | log fold change Tl+ flux [22] 0.0324 | log fold change Tl+ flux [23] -0.0177 | log fold change Tl+ flux [24] 0.0288 | log fold change Tl+ flux [25] 0.0395 | log fold change Tl+ flux [26] 0.0135 | log fold change Tl+ flux [27] 0.00131
1300: cell count [15, 31]
1360: cell count [15, 30]
1.51: fold change [15, 29]
-5.07: SSMD [17]
6670: cell count [17]

c1ccc(Cn2ccnc2)cc1
inactive: parasite load remaining [1] 66.3% | fluorescence ratio [2] 0.9 | inhibition [3] -1.09% | inhibition [4] 1.97% | fluorescence ratio [5] 0.88 | z-score [6] 0.238 | mean signal [7] 248 | fold change ([15]; stronger effect = lower value) 1.24 | z-score [28] 0.075 | log fold change Tl+ flux [18] 0.0263 | log fold change Tl+ flux [19] -0.0465 | log fold change Tl+ flux [20] -0.0252 | log fold change Tl+ flux [21] -0.0022 | log fold change Tl+ flux [22] -0.0094 | log fold change Tl+ flux [23] -0.0227 | log fold change Tl+ flux [24] -0.0133 | log fold change Tl+ flux [25] -0.00773 | log fold change Tl+ flux [26] -0.0192 | log fold change Tl+ flux [27] -0.0321
67.7%: viability [1]
0.727: fold change [15, 29]
8900: cell count [15, 30]
7170: cell count [15, 31]

Cc1nnc2n1-c1ccc(Cl)cc1C(c1ccccc1)=NC2
72.1%: viability [1]
9000: cell count [15, 30]
inactive: parasite load remaining [1] 139% | fluorescence ratio [2] 1.03 | inhibition [3] -4.36% | inhibition [4] -1.64% | fluorescence ratio [5] 0.99 | z-score [6] -0.124 | mean signal [7] 234 | fold change ([15]; stronger effect = lower value) 1.01 | z-score [28] 0.965 | log fold change Tl+ flux [18] -0.0314 | log fold change Tl+ flux [19] -0.00299 | log fold change Tl+ flux [20] -0.00534 | log fold change Tl+ flux [21] -0.0542 | log fold change Tl+ flux [22] -0.0153 | log fold change Tl+ flux [23] 0.0519 | log fold change Tl+ flux [24] 0.00402 | log fold change Tl+ flux [25] 0.0255 | log fold change Tl+ flux [26] 0.0351 | log fold change Tl+ flux [27] -0.00622
8940: cell count [15, 31]
1.21: fold change [15, 29]

CC1CCC[C@H](O)CCCCCc2cc(O)cc(O)c2C(=O)O1 (some centres not stated)
active: log fold change Tl+ flux [24] 0.141 | log fold change Tl+ flux [25] 0.1
inactive: parasite load remaining [1] 34.2% | fluorescence ratio [2] 1.04 | inhibition [3] 2.77% | inhibition [4] 0.67% | fluorescence ratio [5] 0.99 | z-score [6] -0.653 | mean signal [7] 252 | log fold change Tl+ flux [18] 0.0327 | log fold change Tl+ flux [19] 0.0798 | log fold change Tl+ flux [20] -0.0124 | log fold change Tl+ flux [21] 0.0166 | log fold change Tl+ flux [22] 0.0353 | log fold change Tl+ flux [23] -0.00393 | log fold change Tl+ flux [26] 0.0349 | log fold change Tl+ flux [27] 0.035
64.7%: viability [1]
